Among the data in PubChem BioAssay (EPA / NIEHS) are AC50 and outcome values, retold here.

Each structure is given as a SMILES string. Values joined by “and” are separate entries in the source; they are usually repeats but may differ in a detail not shown here. Identical values can stand only once. A structure can be active in one record and inactive in another. Active and inactive are the calls of the source. The calls were made as follows: active = hit-call score of the fitted dose curve at least 0.9, where 1 is the maximum; inactive = score below 0.9.

Read-out in experiment [1]: Urokinase-type plasminogen activator receptor (uPAR), PLAUR (gene 5329)
Description: BSK_4H_uPAR: BioMAP Diversity Plus: 4H Assay for Urokinase-type plasminogen activator receptor (uPAR) Biomarker Activity (AID 2283030). As to conditions: primary human endothelial cells (HUVEC); actives raise or lower the signal. In short, it runs like this:
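Human umbilical vein endothelial cells in the 4H system, 24 h after chemical dosing. Cell-surface uPAR measured by ELISA, fitted in both directions versus DMSO; cytotoxicity checked by SRB total protein in parallel cultures.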

Read-out in experiment [2]: Vascular endothelial growth factor receptor 2 (Homo sapiens) (UniProt P35968)
As to the kind of experiment: BSK_4H_VEGFRII: BioMAP Diversity Plus: 4H Assay for Vascular endothelial growth factor receptor 2 (VEGFR2) Biomarker Activity (AID 2283031).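 As to AC50: cell-surface VEGFR2 protein level quantified by ELISA.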 The conditions noted are these: primary human endothelial cells (HUVEC); actives raise or lower the signal. The method, boiled down:
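Primary human umbilical vein endothelial cells (4H system), 24 h exposure; cell-surface VEGFR2 measured by ELISA. Bidirectional fitting versus DMSO; cytotoxicity checked in parallel by SRB total-protein staining.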

Read-out in experiment [3]: Human Leukocyte Antigen - DR isotype (HLADR), HLA-DRA (gene 3122)
As to the kind of experiment: BSK_BE3C_HLADR: BioMAP Diversity Plus: BE3C Assay for Human Leukocyte Antigen - DR isotype (HLADR) Biomarker Activity (AID 2283032). The conditions noted are these: primary human bronchial epithelial cells; actives raise or lower the signal. In short, it runs like this: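 Human primary bronchial epithelial cells (BE3C system) exposed to compound for 24 hours; cell-surface HLA-DR measured by ELISA, fitted bidirectionally relative to DMSO. Total protein by SRB in parallel cultures tracked cytotoxicity.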

Read-out in experiment [4]: Interferon-gamma inducible Protein 10 (IP10), CXCL10 (gene 3627)
Description: BSK_BE3C_IP10: BioMAP Diversity Plus: BE3C Assay for Interferon-gamma inducible Protein 10 (IP10) Biomarker Activity (AID 2283034). As to conditions: primary human bronchial epithelial cells; actives raise or lower the signal. The method, boiled down:
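Primary human bronchial epithelial cells, with IP-10 measured by ELISA 24 hours after chemical dosing. Bidirectional fit against DMSO; cytotoxicity checked by SRB total protein staining in parallel cultures.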

Read-out in experiment [5]: Transforming growth factor beta 1 (TGFb1), TGFB1 (gene 7040)
As to the kind of experiment: BSK_BE3C_TGFb1: BioMAP Diversity Plus: BE3C Assay for Transforming growth factor beta 1 (TGFb1) Biomarker Activity (AID 2283036). The conditions noted are these: primary human bronchial epithelial cells; actives raise or lower the signal. The method, boiled down: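 Primary human bronchial epithelial cells dosed with chemical; TGF-b1 measured by ELISA 24 h after dosing. Bidirectional curve fitting against DMSO negative control; SRB total-protein staining in parallel cultures gauged cytotoxicity.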

Read-out in experiment [6]: Plasminogen activator inhibitor-1 (PAI1), SERPINE1 (gene 5054)
Description: BSK_BE3C_PAI1: BioMAP Diversity Plus: BE3C Assay for Plasminogen activator inhibitor-1 (PAI1) Biomarker Activity (AID 2283037). The conditions noted are these: primary human bronchial epithelial cells; actives raise or lower the signal. In short, it runs like this: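 Primary human bronchial epithelial cells (BE3C system) exposed 24 h; PAI-1 quantified by ELISA. Parallel sulforhodamine B staining of total protein flags cytotoxicity. Bidirectional fit versus DMSO.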

Read-out in experiment [7]: urokinase plasminogen activator (uPA), PLAU (gene 5328)
As to the kind of experiment: BSK_BE3C_uPA: BioMAP Diversity Plus: BE3C Assay for urokinase plasminogen activator (uPA) Biomarker Activity (AID 2283038).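 Also: uPA protein level quantified by ELISA in cell cultures; uPA read one day after compound addition.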 As to conditions: primary human bronchial epithelial cells; actives raise or lower the signal. The method, boiled down:
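Primary human bronchial epithelial cells, uPA measured by ELISA 24 h after dosing. Bidirectional change relative to DMSO; cytotoxicity checked in parallel cultures by sulforhodamine B total-protein staining.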

Read-out in experiment [8]: Urokinase-type plasminogen activator receptor (uPAR), PLAUR (gene 5329)
Description: BSK_BE3C_uPAR: BioMAP Diversity Plus: BE3C Assay for Urokinase-type plasminogen activator receptor (uPAR) Biomarker Activity (AID 2283039).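 As to outcome: cells exposed to compound for one day before measurement.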 As to conditions: primary human bronchial epithelial cells; actives raise or lower the signal. In short, it runs like this: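 Primary human bronchial epithelial cells dosed for 24 h; uPAR quantified by ELISA with bidirectional fitting against DMSO. Overt cytotoxicity assessed in parallel cultures by SRB total-protein staining (0.1% SRB, 560 nm).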

Read-out in experiment [9]: Interleukin-6 (IL6), IL6 (gene 3569)
As to the kind of experiment: BSK_CASM3C_IL6: BioMAP Diversity Plus: CASM3C Assay for Interleukin-6 (IL6) Biomarker Activity for (AID 2283040). The conditions noted are these: primary human coronary artery smooth muscle cells; actives raise or lower the signal.

Read-out in experiment [10]: Tissue plasminogen activator (tPA), PLAT (gene 5327)
As to the kind of experiment: BSK_BE3C_tPA: BioMAP Diversity Plus: BE3C Assay for Tissue plasminogen activator (tPA) Biomarker Activity (AID 2283041).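 As to outcome: tPA level quantified by ELISA one day after compound addition.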 As to conditions: primary human bronchial epithelial cells; actives raise or lower the signal. In short, it runs like this:
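Primary human bronchial epithelial cells in the BE3C system, exposed to compound for 24 h. tPA was quantified by ELISA; DMSO served as baseline, with gain or loss of signal fitted. Cytotoxicity checked in parallel cultures by SRB total-protein staining.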

Read-out in experiment [11]: Interleukin-8 (IL8), CXCL8 (gene 3576)
As to the kind of experiment: BSK_CASM3C_IL8: BioMAP Diversity Plus: CASM3C Assay for Interleukin-8 (IL8) Biomarker Activity (AID 2283042).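 Also: IL-8 protein level quantified by ELISA.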 The conditions noted are these: primary human coronary artery smooth muscle cells; actives raise or lower the signal.

Read-out in experiment [12]: Human Leukocyte Antigen - DR isotype (HLADR), HLA-DRA (gene 3122)
As to the kind of experiment: BSK_CASM3C_HLADR: BioMAP Diversity Plus: CASM3C Assay for Human Leukocyte Antigen - DR isotype (HLADR) Biomarker Activity (AID 2283043).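 Also: cell-surface HLA-DR protein level quantified by ELISA.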 The conditions noted are these: primary human coronary artery smooth muscle cells; actives raise or lower the signal.

Read-out in experiment [13]: Macrophage colony-stimulating factor (MCSF), CSF1 (gene 1435)
Description: BSK_CASM3C_MCSF: BioMAP Diversity Plus: CASM3C Assay for Macrophage colony-stimulating factor (MCSF) Biomarker Activity (AID 2283044).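 Also: M-CSF protein amount quantified by ELISA after 24 h exposure.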 The conditions noted are these: primary human coronary artery smooth muscle cells; actives raise or lower the signal.

Read-out in experiment [14]: Low-density lipoprotein receptor (LDLR), LDLR (gene 3949)
Description: BSK_CASM3C_LDLR: BioMAP Diversity Plus: CASM3C Assay for Low-density lipoprotein receptor (LDLR) Biomarker Activity (AID 2283045).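 Also: LDLR protein level on the cell surface quantified by ELISA.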 The conditions noted are these: primary human coronary artery smooth muscle cells; actives raise or lower the signal.

Read-out in experiment [15]: Monocyte Chemoattractant Protein-1 (MCP1), CCL2 (gene 6347)
Description: BSK_CASM3C_MCP1: BioMAP Diversity Plus: CASM3C Assay for Monocyte Chemoattractant Protein-1 (MCP1) Biomarker Activity (AID 2283046).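 Also: MCP-1 level quantified by ELISA 24 h after dosing.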 The conditions noted are these: primary human coronary artery smooth muscle cells; actives raise or lower the signal.

A short description of experiment [16]: BSK_CASM3C_Proliferation: Cell Proliferation Assessment in the BioMAP Diversity Plus: CASM3C Assay (AID 2283047).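 Also: sulforhodamine B total protein stain as relative cell number at 560 nm; sub-confluent cells exposed 48 h before staining; fitted both ways against DMSO so gain or loss of cell number.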 The conditions noted are these: primary human coronary artery smooth muscle cells.
Read-out in experiment [17]: Monokine induced gamma interferon (MIG), CXCL9 (gene 4283)
Description: BSK_CASM3C_MIG: BioMAP Diversity Plus: CASM3C Assay for Monokine induced gamma interferon (MIG) Biomarker Activity (AID 2283048).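 Also: MIG protein level measured by ELISA.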 As to conditions: primary human coronary artery smooth muscle cells; actives raise or lower the signal.

Read-out in experiment [18]: serum amyloid A (SAA), SAA1 (gene 6288)
Description: BSK_CASM3C_SAA: BioMAP Diversity Plus: CASM3C Assay for serum amyloid A (SAA) Biomarker Activity (AID 2283049).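 Also: SAA protein level quantified by ELISA.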 As to conditions: primary human coronary artery smooth muscle cells; actives raise or lower the signal.

Read-out in experiment [19]: Vascular cell adhesion molecule 1 (VCAM1), VCAM1 (gene 7412)
Description: BSK_4H_VCAM1: BioMAP Diversity Plus: 4H Assay for Vascular cell adhesion molecule 1 (VCAM1) Biomarker Activity (AID 2283033). The conditions noted are these: primary human endothelial cells (HUVEC); actives raise or lower the signal. In short, it runs like this: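 Primary human umbilical vein endothelial cells, 4H stimulation system, treated for 24 h; cell-surface VCAM-1 quantified by ELISA. Bidirectional fitting against DMSO; cytotoxicity tracked by SRB total-protein staining in parallel cultures.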

Read-out in experiment [20]: Monokine induced gamma interferon (MIG), CXCL9 (gene 4283)
Description: BSK_BE3C_MIG: BioMAP Diversity Plus: BE3C Assay for Monokine induced gamma interferon (MIG) Biomarker Activity (AID 2283035). As to conditions: primary human bronchial epithelial cells; actives raise or lower the signal. In short, it runs like this:
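MIG level was determined by ELISA after 24 h chemical treatment of primary human bronchial epithelial cells. Values were fitted bidirectionally with DMSO as the negative control and activity baseline.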

One may read the AC50 as the concentration at which the activity in the assay is half-maximal. As for `CO/C=C(/C(=O)OC)c1ccccc1Oc1cc(Oc2ccccc2C#N)ncn1`, the AC50 in experiment [1] was 30.4 µM (active) and 30.6 µM (active) and 30.8 µM (active); in experiment [2], 21.1 µM (active); in [3], 16.5 µM (active) [middle of 4 runs]; in experiment [4] it was 21.1 µM (active) and 26.1 µM (active); in experiment [6], 21.1 µM (active); in [9] it was 15.8 µM (active) and 21.1 µM (active). The AC50 in experiment [10] is 28.2 µM (active); in experiment [15] it was 30.7 µM (active) and 37.9 µM (active) and 37.6 µM (active); in experiment [16] it was 13.5 µM (active) and 27.1 µM (active) and 13.9 µM (active). Besides, the result in experiment [1], in [2], in experiment [5], in experiment [6], in experiment [7] and in [8] was inactive. Further, the outcome in [9], in [10], in experiment [11], in experiment [12], in [13] and in [14] was inactive. The result in [15], in [16], in [17] and in experiment [18] was inactive.

As for `CCOC(=O)C(Cl)Cc1cc(-n2nc(C)n(C(F)F)c2=O)c(F)cc1Cl` (stereo unspecified), the result in [1], in experiment [2], in [3], in experiment [19], in experiment [4] and in [20] was inactive. The result in experiment [5], in [6], in [7], in experiment [8], in [9] and in [10] was inactive. Besides, the outcome in experiment [11], in experiment [12], in experiment [13], in experiment [14], in experiment [15] and in [16] was inactive. The outcome in experiment [17] and in [18] was inactive.

Turning to `COC(=O)C(C)Oc1ccc(Oc2ccc(Cl)cc2Cl)cc1` (stereo unspecified), the result in [1], in [2], in experiment [3], in experiment [19], in [4] and in experiment [5] was inactive. Further, the result in experiment [6], in experiment [7], in experiment [8], in experiment [9], in experiment [10] and in [11] was inactive. Moreover, the result in [12], in [13], in experiment [14], in experiment [15], in experiment [16] and in experiment [17] was inactive. The outcome in experiment [18] was inactive. In addition, the AC50 in experiment [2] is 20 µM (active); in experiment [3] it was 9.71 µM (active) and 20 µM (active); in experiment [6], 32.5 µM (active); in experiment [9], 32.6 µM (active).

Turning to `C=CCC1=C(C)C(OC(=O)C2C(C=C(C)C)C2(C)C)CC1=O` (stereo unspecified), the AC50 was 38.4 µM (active) and 32.8 µM (active) in [1]; 21 µM (active) and 29.4 µM (active) and 20 µM (active) in [2]; 15.7 µM (active) and 32.3 µM (active) and 30.9 µM (active) in [3]; 31.6 µM (active) [middle of 4 runs] in experiment [19]; 35 µM (active) and 39 µM (active) in [4]; 0.223 µM (active) in experiment [8]. In addition, the AC50 in [12] was 31.7 µM (active) and 32 µM (active) and 27.9 µM (active); in [14], 16.8 µM (active) and 21 µM (active); in experiment [16], 34.4 µM (active) [middle of 4 runs]; in experiment [18] it was 4.17 µM (active). The result in [1], in experiment [2], in experiment [3], in experiment [4], in [20] and in experiment [5] was inactive. Moreover, the outcome in [6], in [7], in experiment [8], in experiment [9], in experiment [10] and in experiment [11] was inactive. Moreover, the result in experiment [12], in [13], in experiment [14], in experiment [15], in experiment [17] and in experiment [18] was inactive.

Consider `CCOC(=O)CC(SP(=S)(OC)OC)C(=O)OCC` (stereo unspecified), for which the outcome in [1], in [2], in experiment [3], in experiment [19], in experiment [4] and in [20] was inactive. Further, the outcome in [5], in experiment [6], in experiment [7], in experiment [8], in experiment [9] and in experiment [10] was inactive. Besides, the outcome in [11], in experiment [12], in experiment [13], in experiment [14], in [15] and in [16] was inactive. In addition, the outcome in experiment [17] and in experiment [18] was inactive.
